According to PubChem BioAssay AID1209 (Sanford-Burnham Center for Chemical Genomics, 2008):
Hit rate of the full screen: of about 190,000 compounds, about 810 (0.43%) were called active. What follows is part of a selection rich in actives, with near analogues and random picks from the rest. Unmarked numbers belong to inactive results. Rule as the data show it: active = inhibition above about 50%; inactive = the rest.

Molecular target: Mannose-6-phosphate isomerase (Homo sapiens) (UniProt P34949)
Sequence (P34949 whole entry, looked up): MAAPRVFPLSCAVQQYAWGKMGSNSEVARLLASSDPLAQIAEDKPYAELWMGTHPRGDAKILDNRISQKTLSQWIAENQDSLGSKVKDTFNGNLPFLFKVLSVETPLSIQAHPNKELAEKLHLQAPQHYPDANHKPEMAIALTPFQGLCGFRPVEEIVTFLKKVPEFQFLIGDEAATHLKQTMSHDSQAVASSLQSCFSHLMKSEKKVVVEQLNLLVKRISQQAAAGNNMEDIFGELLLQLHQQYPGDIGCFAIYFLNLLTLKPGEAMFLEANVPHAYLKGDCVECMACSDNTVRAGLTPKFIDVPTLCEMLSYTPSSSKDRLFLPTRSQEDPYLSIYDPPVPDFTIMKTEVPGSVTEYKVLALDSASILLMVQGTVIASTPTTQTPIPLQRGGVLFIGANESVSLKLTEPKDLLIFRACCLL
Experiment: MPI enzyme activity inhibition – biochemical, fluorescence intensity, coupled assay, primary screen (AID 1209);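 also: plate controls were DMSO vehicle for no effect and wells lacking substrate for full effect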
Conditions: purified PMI enzyme, at 20 µM, stronger effect = higher value

Compound | inhibition
CC(=O)Oc1cccc(N2C(=O)c3ccc(C(=O)O)cc3C2=O)c1 | -31.5%
Cc1cccc2cc(C#N)c(SCc3nnc(-c4ccccc4[N+](=O)[O-])o3)nc12 | 11.1%
NS(=O)(=O)c1ccc(NC(=O)C2(c3ccccc3)CCCC2)cc1 | 1.9%
O=[N+]([O-])c1cc([N+](=O)[O-])c2c(=Nc3ccccc3)n(-c3ccccc3)n(O)c2c1 | 10.6%
Cc1ccc(S(=O)(=O)N2CCCC(C(=O)NCc3cccnc3)C2)cc1Cl (stereo unspecified) | 12.2%
CCCNCC(O)Cn1c2ccccc2n2c(=O)cc(C)c(C#N)c12 (stereo unspecified) | -6%
CCOC(=O)c1sc(=S)n2c1[nH]c(=O)c1ccc(C(=O)OC)cc12 | 68.6% (active)
CC(=O)Nc1nc(NC(=O)/C=C/c2ccccc2)n(-c2ccccc2)n1 | -31.3%
C/C=C/C(=O)N1c2ccccc2C(C)=CC1(C)C | -2.5%
CCN1/C(=C/c2ccc3ccccc3[n+]2CC)C=Cc2ccccc21 | 15.5%
NC(=O)c1nn(CC(=O)Nc2ccc3c(c2)OCO3)cc1[N+](=O)[O-] | 0%
CCOC(=O)c1c(NCc2ccccc2)n[nH]c1C | 13.3%
CCN1C(=O)CSc2ccc(C(=O)OC)cc21 | -2.3%
O=C(c1cnn2c(C(F)F)cc(C3CC3)nc12)N1CCCC1 | -5.5%
O=C(OC1CCOC1=O)c1cc(-c2ccccc2)nc2ccccc12 (stereo unspecified) | 8.9%
Cc1cccc(NCc2ccc(O)c3ncccc23)c1C | 60.4% (active)
COC(=O)CCC(=O)Nc1cc(S(=O)(=O)Nc2ccc(Cl)cc2)ccc1N1CCOCC1 | 21.8%
O=C(Nc1ccc([N+](=O)[O-])cc1)Nc1ccc(N2CCOCC2)c2nonc12 | 34.2%
O=C(Nc1nc(-c2ccncc2)cs1)C1COc2ccccc2O1 (stereo unspecified) | 61.7% (active)
CC12c3ccccc3C(c3ccccc31)C1C(=O)N(Cc3cccnc3)C(=O)[C@H]12 (stereo partly specified) | 4.1%
O=C(Cc1ccc(Cl)cc1Cl)NCC1(N2CCOCC2)CCCCC1 | 14.5%
CCOC(=O)C1CCCN(Cc2cc(=O)oc3cc(C)ccc23)C1 (stereo unspecified) | -10.2%
CCCOc1ccc(C2/C(=C(/O)c3ccc(F)cc3)C(=O)C(=O)N2CCCN(C)C)cc1 (stereo unspecified) | 16.2%
CC(=O)c1ccc(Nc2cc(C)nc3ccccc23)cc1 | 95.7% (active)
CC1C(=O)Nc2ccccc2N1C(=O)C1CC1 (stereo unspecified) | -18%
COc1cccc(/C=N/NC(=O)C(=O)N/N=C/c2cccc(OC)c2OC)c1OC | -0.6%

Compound | inhibition
CNCc1ccccc1Sc1cccc(O)c1 | -7%
NC(=O)CSc1nnc(C2CC2)n1-c1ccccc1 | -7.8%
CS(=O)(=O)N(CC(=O)NCC1CCCO1)c1cccc([N+](=O)[O-])c1 (stereo unspecified) | -8.6%
CC1=C(C)/C(=N\OS(=O)(=O)c2ccc(C)cc2)C=CC1=O | 75.6% (active)
CCN(CC)c1ccc(C=Nc2ccc(C)cc2C)c(O)c1 | -0.7%
Cc1cc(C)n(-c2ccc([N+](=O)[O-])cc2)n1 | 7%
CCOC(=O)C1CCN(C(=O)c2c(-c3c(Cl)cccc3Cl)noc2C)CC1 | 9.4%
O=C1CCN2C=Nc3cccc4ccc1c2c34 | 84.5% (active)
Cc1ccc(N=C2CSC(=O)N2)cc1 | 8.6%
Oc1ccc(/C=N/Nc2ccc(C(F)(F)F)cn2)cc1 | -2.8%
Cc1ccc(C(=O)c2c(NC(=O)c3ccccc3C)sc(C)c2C)cc1 | 12.9%
Cc1ccc(N=c2sc(C)c(C)n2C)cc1 | -13%
COc1cc(/C=N/Nc2nc(C)nc3c2cnn3-c2ccccc2)ccc1O | 6.9%
Cc1cccc(Oc2c([N+](=O)[O-])c(=O)n(C)c3ccccc23)c1 | 76% (active)
COc1ccc(CN2C(=O)Cc3c2nc(N)c2c(N)nc(N4CCCCC4)c(C#N)c32)cc1 | 40.5%
CCOc1ccc(-c2nn[nH]n2)cc1OCC | -5.5%
N#Cc1c(SCC(N)=O)nc(-c2ccccc2)c2c1CCCC2 | -2.9%
C/C(=C\C(=O)OCC(=O)NCc1ccccc1)C(=O)OCC(=O)NCc1ccccc1 | 6%
CC1CCC/C(=C\Nc2ccc3c(c2)OCO3)C1=O (stereo unspecified) | 8.9%
COc1cccc(C(=O)NC(C)C(c2cccs2)N2CCN(C)CC2)c1 (stereo unspecified) | 4.2%
Cc1nn(CC(=O)NNC(=S)Nc2ccccc2)c(C)c1[N+](=O)[O-] | 0%
COc1ccc(/C=N/NC(=O)c2nn(-c3ccc(C)c(C)c3)c(=O)c3ccccc23)cc1 | 13.2%
COc1cccc(-c2nc(CS(=O)(=O)CC(=O)Nc3cccc(C)c3C)c(C)o2)c1 | 7.1%
CSc1cccc(NC(=S)N2CCC(N(C)C3CCCCC3C)CC2)c1 (stereo unspecified) | -2.7%
CN(C)c1cc(N/N=C\c2ccccc2)nc(N(C)C)n1 | 59.2% (active)
OCc1ccccc1N=c1ssnc1Cl | 78.3% (active)

Compound | inhibition
CC(=O)N1C(C)(C)CC(=NOS(=O)(=O)c2ccccc2)CC1(C)C | -17.4%
CC(C)c1nc(CN2CCCCC2)cc(=O)[nH]1 | 8.6%
CCCCn1c(=S)[nH]c2ccc(N3CCOCC3)cc2c1=O | -8.1%
CC(C)CCOc1ccc(C(=O)C[N+]2(C)CCOCC2)cc1 | 81.8% (active)
CCC(=O)c1c[nH]c(C(=O)NCCCn2ccnc2)c1 | 10.2%
COc1ccccc1NC(=O)Cc1csc(NC(=O)c2ccccc2)n1 | 5.9%
Cn1cc2cc(NC(N)=S)ccc2n1 | 1.7%
Cc1nc(-c2ccc(O)c(O)c2)cs1 | 47%
COc1cc(/C=N/NC(=O)c2ccncc2)ccc1OCCN1CCCCC1 | -4.3%
CN(Cc1ccncn1)C(=O)CC1C(=O)NCCN1Cc1cccc(Oc2ccccc2)c1 (stereo unspecified) | 4.2%
Cc1ccc(CNC(=O)CCCCn2c(=O)[nH]c3ccsc3c2=O)cc1 | -4.3%
Clc1ccc(N/N=C/c2ccncc2)cc1Cl | 5.3%
COC(=O)C1=C(C(=O)OC)SC(=C2C(=S)C(C)(C)N(C(=O)CC(C)C)c3ccccc32)S1 | 38.8%
CC(=O)Nc1ccc(S(=O)(=O)c2ccc(C)cc2)cc1 | 10.7%
O=c1c2c([N+](=O)[O-])cc([N+](=O)[O-])cc2sn1-c1ccc(Br)cc1 | 109% (active)
Cc1cc(C)nc(N2CCCC(C(=O)Nc3nc4ccc(S(C)(=O)=O)cc4s3)C2)n1 (stereo unspecified) | 51.4% (active)
Cc1ccc(C(=O)Nc2ccc(Cl)cc2C)c(Cl)c1 | -5.9%
COc1ccc(C(=O)NCc2ccccc2)cc1Br | 1.4%
Cc1ccsc1C=C1C(=O)c2ccccc2C1=O | 1.2%
COc1ccc2ccccc2c1C1CC(=O)N2CN(C)CSC2=C1C#N (stereo unspecified) | 54.3% (active)
O=S1(=O)NC(=NCCc2ccccn2)c2ccccc21 | -7.8%
O=[N+]([O-])C1=CC=C2C(=NC3(CCCCC3)N2O)C1=NCCc1ccccc1 | 62.9% (active)
C=CCn1c(Cc2cccs2)nnc1SCC(=O)Nc1ccc(OC)c(OC)c1 | 5.9%
CN(C)S(=O)(=O)c1cccc(NC(=O)c2cc(-c3cccs3)nn2-c2ccccc2)c1 | 2.9%
CCCc1cc(=O)[nH]c(SCc2ccccc2)n1 | 13.6%
O=C(Cn1cncn1)NCCCc1ccccc1 | 4.2%

Compound | inhibition
CCNc1nc(N2CCOCC2)nc(N(c2ccccc2)c2ccccc2)n1 | 13%
Cc1ccc(Cl)cc1NC(=O)N[C@@H](C)C(=O)O | -0.2%
O=C(OCc1nnc(-c2ccccc2)o1)c1cc(F)c(F)cc1Cl | 2.5%
CCc1c(O)cc2n(c1=O)-c1ccc(Cl)cc1C2(C)C | 2.7%
COc1ccc(F)cc1C(=O)C1CCCN(C(=O)C2=C(C)OCCO2)C1 (stereo unspecified) | 5.1%
O=c1[nH]c2ccccc2c(O)c1O | 71.8% (active)
CCOC(=O)c1c(C)oc2c1c(C(c1cccnc1)N1CCN(C)CC1)c(O)c1ccccc12 (stereo unspecified) | 35.1%
OC1(c2ccccc2)CCN(Cc2ccccc2)CC1 | 57.2% (active)
COc1ccccc1/C=N/NC(=O)COCC(=O)N/N=C/c1ccccc1OC | 12.7%
Oc1ccc(/C=N/Nc2cc(N3CCCC3)nc(N3CCCC3)n2)cc1 | 32%
Cc1ccc(S(=O)(=O)/N=C2/C=C(Sc3ncn[nH]3)C(=O)c3ccccc32)cc1 | 101% (active)
O=C(NCCN1CCOCC1)c1cc2cc([N+](=O)[O-])ccc2s1 | 5.6%
Brc1cccc(-c2nnc3sc(CN4CCC5(CC4)OCCO5)cn23)c1 | 101% (active)
O=C(Nc1cc(S(=O)(=O)N2CCOCC2)ccc1O)c1ccc2c(c1)S(=O)(=O)c1ccccc1C2=O | 46.3%
CCN(CC)S(=O)(=O)c1ccc(OC)c(NC(=O)c2cc3c(=O)n4ccccc4nc3s2)c1 | 10%
Nc1cnn(Cc2ccccc2F)c1 | 18.2%
Cc1ccc(C(=O)CSc2nc3cc(S(=O)(=O)N4CCOCC4)ccc3o2)cc1 | 25.2%
CCOC(=O)c1sc(NC(=O)/C=C/c2ccccc2)nc1C | -6.9%
CN1CSC2=C(C#N)C(c3cccc(OCc4ccccc4)c3)CC(=O)N2C1 (stereo unspecified) | 29.7%
Cc1cccc(NC(=O)C2CCN(S(=O)(=O)c3c(C)nn(C)c3C)CC2)n1 | 8.4%
COc1cc(C(=O)NNC(=S)Nc2ccc(S(N)(=O)=O)cc2)cc(OC)c1OC | 56.6% (active)
COc1ccc(CCNC(=O)CSc2ccc3ccccc3c2)cc1OC | 1.7%
O=C1CNC(=O)N1CC(O)Cn1c2ccccc2c2ccccc21 (stereo unspecified) | 5.5%
